Screens (PubChem BioAssay)
Most compounds without a hit are left out; they make up all but 4.3% or so of the library.
MazEF act = activators of E. coli MazEF toxin-antitoxin RNase, primary screen, biochemical, fluorescence, uHTS | AID 504720, 2011 | FAM/BHQ RNA-DNA oligo cleavage fluorescence, 5 h | activation, % at 20 µM | 0.32% of 350,000 active; in the data active = activation above about 50%
Target sequence (P0AE70 whole entry, looked up): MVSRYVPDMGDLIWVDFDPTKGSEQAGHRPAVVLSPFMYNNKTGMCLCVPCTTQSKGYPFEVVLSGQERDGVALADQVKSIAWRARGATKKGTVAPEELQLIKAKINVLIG
BoNT A protease = BoNT/A light chain protease inhibitors, primary screen, biochemical, flow cytometry, MLPCN library | multiplex microsphere protease substrate cleavage | 0.17% of 360,000 active | Botulinum neurotoxin type A light chain protease (Clostridium botulinum A str. ATCC 3502) | inhibition, % at 10 µM
PfHsp40 yeast = rescue of yeast from PfHsp40 toxicity, primary screen, S. cerevisiae, ATP luminescence | 0.68% of 340,000 active | growth rescue, % at 12.5 µM | S. cerevisiae expressing PfHsp40, growth rescue; in the data active = growth rescue above about 28%, passing the limit was not always enough; inconclusive = no clear call, values can overlap the other calls;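 note: yeast W303a lacking pdr1 and pdr3 grown in galactose medium; growth measured after three days at 30 °C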
BoNT-F LC inh = BoNT/F light chain protease inhibitors, primary screen, biochemical, flow cytometry, MLPCN library. inhibition, % at 10 µM. Multiplex microsphere protease cleavage assay. 0.22% of 360,000 active. AID 588497, 2011. Botulinum neurotoxin type F light chain protease (Clostridium botulinum); in the data active = inhibition above about 35%, passing the limit was not always enough; inconclusive = no clear call, values can overlap the other calls
Bead autofluor = counter-screen for toxin protease inhibitors: compound fluorescence; compound autofluorescence counterscreen, microsphere flow cytometry; active compounds read high; fluorescence intensity (test concentration not listed); 3.1% of 360,000 active; AID 624483; in the data active = fluorescence intensity above about 16000; inconclusive = no clear call, values can overlap the other calls
Anthrax LF inh2 = Bacillus anthracis LF protease inhibitors, primary screen, biochemical, multiplex microsphere, MLPCN library | Lethal factor (Bacillus anthracis), P15917 | multiplex microsphere protease cleavage assay | inhibition, % at 10 µM | 0.12% of 360,000 active | AID 588501, 2011
Large screens that a line does not name were inactive. Cut-off read from the data, not from the text of the source, unless noted: active = inhibition above about 30%; inconclusive = no clear call, values can overlap the other calls; inactive = below that.

Cc1onc(-c2ccccc2)c1C(=O)NCc1ccc2c(c1)OCO2	none
COc1ccccc1S(=O)(=O)Cc1ccc(C(=O)NCc2ccccc2)o1	none
CCOC(=O)CSc1nnc(-c2cccs2)n1-c1ccccc1	none
CCOc1cc(CNc2ncc(-c3ccc(OC)cc3)n2C)ccc1O	Bead autofluor 20656
O=C(Nc1ccccc1)c1ccc(NCCN2C(=O)CCC2=O)c([N+](=O)[O-])c1	MazEF act 50.5
O=c1[nH]c(O)c(/C=C2\C=Nc3ccc(Br)cc32)[nH]1	none
Cc1nc(C(F)(F)F)ccc1C(=O)N1CCC(C)(C(=O)O)C1 (stereo unspecified)	none (no result: MazEF act, PfHsp40 yeast)
C=CCNC(=S)N/N=C/c1ccc(OCc2ccccc2Cl)cc1	PfHsp40 yeast inconclusive, Bead autofluor 19727
O=C(Nc1ccccc1)c1nc[nH]c1C(=O)NCCN(CCNC(=O)c1[nH]cnc1C(=O)Nc1ccccc1)CCNC(=O)c1[nH]cnc1C(=O)Nc1ccccc1	none
O=C(c1cc([N+](=O)[O-])cc([N+](=O)[O-])c1)N(c1ccccn1)c1ccccn1	none
COc1ccc2c(c1OC)C(=O)OC2CC(=O)c1ccc2c(c1)OCO2 (stereo unspecified)	BoNT A protease inconclusive, Bead autofluor 16170
Cc1ccc(CNS(=O)(=O)c2ccccc2[N+](=O)[O-])cc1	none
CCOc1cc(CNn2cnnc2)ccc1OCC(=O)NC1CCCCC1	Bead autofluor 21782
Cc1ccc(-n2nnnc2SCC(=O)NCC2(N3CCOCC3)CCCCC2)c(C)c1	none
Cc1ccc(/C=C/C(=O)NC(=S)Nc2ccc(S(=O)(=O)Nc3cc(C)on3)cc2)cc1	none
COC(=O)/C(=C1/Oc2cc(C)oc(=O)c2S1)C(F)(F)F	BoNT A protease inconclusive, Bead autofluor 21329
COc1ccc(CNC(=O)CN(Cc2ccccc2)S(=O)(=O)c2ccc(Cl)cc2)cc1	Bead autofluor 22889
Cc1sc2nc(SCC(=O)NCCOCCO)nc(N)c2c1C	none
FC(F)(F)c1cnc(N2CCCN(C(=S)Nc3ccccc3)CC2)c(Cl)c1	BoNT-F LC inh inconclusive
CC(=O)Nc1ccccc1C(=O)OCc1ccccc1F	none
COc1ccc(NC(=O)CN2CCN(CC(=O)Nc3ccccc3OC)CC2)c(OC)c1	none
COc1ccc(NC(=O)CC2C(=O)N(C)C(=S)N2Cc2ccco2)cc1 (stereo unspecified)	none
CC(=O)NCCc1c(C)n(Cc2ccccc2)c2ccccc12	PfHsp40 yeast 63.8, BoNT-F LC inh inconclusive
CCc1ccc(-n2cc(-c3ccc([N+](=O)[O-])cc3)[nH]c2=S)cc1	none
COc1ccc2cc(C(c3nnnn3Cc3ccccc3)N3CCCCCC3)c(=O)[nH]c2c1 (stereo unspecified)	Bead autofluor 18165
O=C(c1ccccc1)N1CCC(c2nc(-c3ccc(S(=O)(=O)NCC4CCCO4)cc3)no2)CC1 (stereo unspecified)	Bead autofluor inconclusive
COC(=O)c1cccc2c1-c1ccccc1/C2=N/O	PfHsp40 yeast 331
CN(CC(=O)Nc1ccc(F)c(F)c1F)C(=O)CCc1nc2sc3c(c2c(=O)[nH]1)CCCC3	none
Cc1ccc(S(=O)(=O)N2CCN(S(=O)(=O)c3ccc(C)cc3)C3OCCOC32)cc1 (stereo unspecified)	Bead autofluor 16671
CC(O)(CS(=O)(=O)Cc1ccccc1)C(=O)Nc1ccc(C(F)(F)F)cc1 (stereo unspecified)	BoNT A protease inconclusive, Bead autofluor 23000
COc1ccc(Cn2nnnc2C(c2cc3cccc(C)c3[nH]c2=O)N2CCOCC2)cc1 (stereo unspecified)	none
CN(c1ccccc1)c1ncccn1	none (no result: BoNT A protease, PfHsp40 yeast, BoNT-F LC inh, Bead autofluor, Anthrax LF inh2)
O=C1CC(N2CCN(c3cccc(C(F)(F)F)c3)CC2)C(=O)N1c1ccccc1F (stereo unspecified)	none
O=P(Nc1ccccc1)(Nc1ccccc1)Oc1ccc(Cl)cc1	Bead autofluor 23234
O=C(NCCc1ccccc1)/C(=C\c1cccc([N+](=O)[O-])c1)NC(=O)c1ccco1	none
Cc1nn(C)c(Sc2ccccc2N)c1[N+](=O)[O-]	none
CCOC(=O)c1c(C)[nH]c(C(=O)OCC(=O)NC(C)(C)C)c1C	none (no result: PfHsp40 yeast)
CC(=O)c1c(C)oc2c1cc(NS(=O)(=O)c1ccc(C(=O)O)cc1)c1ccccc12	MazEF act 78.6
C=C(C)CSc1nnc(-c2cccc(Cl)c2)n1N	Bead autofluor 21220
COc1ccc(-c2cc(-c3ccccc3)nc(-c3ccc4c(c3)NC(=O)CO4)c2)cc1	BoNT A protease inconclusive, Bead autofluor 19614
COCCn1c(SCC(N)=O)nnc1-c1c[nH]c2ccccc12	none
CC(=O)c1c(C)nc(C)nc1NC(=O)Cc1ccccc1	none
O=C(c1ccco1)N(c1ccccn1)c1ccccn1	BoNT A protease inconclusive, Bead autofluor 22821
O=C(Nc1ccnn1C1CCN(C/C=C/c2ccccc2)CC1)C1CCCC1	none
O=C(c1ccc(S(=O)(=O)N2CCOCC2)cc1)N1CCCc2ccccc21	Bead autofluor 17398
CN(C)c1ccc(CNC(=O)C2(C)Cc3c(-c4ccc5c(c4)OCO5)ccnc3O2)cc1 (stereo unspecified)	none (no result: MazEF act, PfHsp40 yeast)
Cc1c(CC(=O)O)c(=O)oc2c(C)c(OCc3ccc(F)cc3Cl)ccc12	BoNT-F LC inh 35
CC(C)CNC(=O)CSc1nc(-c2cccs2)cc(C(F)(F)F)n1	BoNT-F LC inh 37.7
Cc1nn(CC(=O)Nc2ccc3nc4n(c(=O)c3c2)CCCC4)c(C)c1[N+](=O)[O-]	none
Cc1cc(C)n(-c2ccc(OCC(=O)O)nn2)n1	Bead autofluor 23964
COn1c(-c2ccccc2)c(C=O)c2ccccc21	BoNT-F LC inh inconclusive, Bead autofluor 37117
Cc1ccc(NS(=O)(=O)c2ccc(CCC(=O)NC3CC3)cc2)cc1	Bead autofluor 23092
COc1ccccc1C(=O)Nc1ccc2c(c1)nc(CCNC(C)=O)n2C	Bead autofluor 21508
CCCc1cc(=O)n(-c2nc3ccccc3s2)[nH]1	none
O=C(CN1C(=O)/C(=C\C=C\c2ccccc2)SC1=S)Nc1ccc(F)cc1	BoNT A protease 34
O=C1c2ccccc2C(=O)N1CCCCN(C(=O)c1cc([N+](=O)[O-])cc([N+](=O)[O-])c1)c1ccc(Cl)cc1	none
COCCCNC(=O)c1ccc2c(c1)CCN2S(C)(=O)=O	Bead autofluor 22130
Cc1ccc(C)c(NS(=O)(=O)c2ccc(-c3cnc(C4CC4)o3)cc2)c1	none (no result: BoNT A protease, BoNT-F LC inh, Bead autofluor, Anthrax LF inh2)
CCOC(=O)C1(Cc2cccc(Cl)c2)CCCN(C(=O)c2ccco2)C1 (stereo unspecified)	none
Cc1ccc(S(=O)(=O)NC2CCC(C(=O)O)CC2)cc1 (stereo unspecified)	Bead autofluor 17170
COc1cccc(C(=O)Nc2nnc(S(=O)(=O)N(C)Cc3ccc(F)cc3)s2)c1	none
Cc1ccc(S(=O)(=O)NN2C(=O)c3ccccc3NC2c2ccccn2)cc1 (stereo unspecified)	none
CCCNc1cc(C)c(C#N)c2nc3ccccc3n12	none
